# Screens deposited in PubChem by National Center for Advancing Translational Sciences (NCATS).
# EPAC1 agonist: qHTS for Agonist of cAMP-regulated guanine nucleotide exchange factor 3 (EPAC1): primary screen | Rap guanine nucleotide exchange factor 3 (Homo sapiens), O95398 | EPAC1 agonist qHTS, biochemical assay; response scale: 100% = response to 6.5 mM cAMP | Potency, µM (doses to about 154 µM), for the others: at the top dose activation, hits mostly activators | hit rate 0.073% among 360,000; further: nearly all actives have a fitted effect of over 60% in size
# Target sequence (O95398 whole entry, looked up): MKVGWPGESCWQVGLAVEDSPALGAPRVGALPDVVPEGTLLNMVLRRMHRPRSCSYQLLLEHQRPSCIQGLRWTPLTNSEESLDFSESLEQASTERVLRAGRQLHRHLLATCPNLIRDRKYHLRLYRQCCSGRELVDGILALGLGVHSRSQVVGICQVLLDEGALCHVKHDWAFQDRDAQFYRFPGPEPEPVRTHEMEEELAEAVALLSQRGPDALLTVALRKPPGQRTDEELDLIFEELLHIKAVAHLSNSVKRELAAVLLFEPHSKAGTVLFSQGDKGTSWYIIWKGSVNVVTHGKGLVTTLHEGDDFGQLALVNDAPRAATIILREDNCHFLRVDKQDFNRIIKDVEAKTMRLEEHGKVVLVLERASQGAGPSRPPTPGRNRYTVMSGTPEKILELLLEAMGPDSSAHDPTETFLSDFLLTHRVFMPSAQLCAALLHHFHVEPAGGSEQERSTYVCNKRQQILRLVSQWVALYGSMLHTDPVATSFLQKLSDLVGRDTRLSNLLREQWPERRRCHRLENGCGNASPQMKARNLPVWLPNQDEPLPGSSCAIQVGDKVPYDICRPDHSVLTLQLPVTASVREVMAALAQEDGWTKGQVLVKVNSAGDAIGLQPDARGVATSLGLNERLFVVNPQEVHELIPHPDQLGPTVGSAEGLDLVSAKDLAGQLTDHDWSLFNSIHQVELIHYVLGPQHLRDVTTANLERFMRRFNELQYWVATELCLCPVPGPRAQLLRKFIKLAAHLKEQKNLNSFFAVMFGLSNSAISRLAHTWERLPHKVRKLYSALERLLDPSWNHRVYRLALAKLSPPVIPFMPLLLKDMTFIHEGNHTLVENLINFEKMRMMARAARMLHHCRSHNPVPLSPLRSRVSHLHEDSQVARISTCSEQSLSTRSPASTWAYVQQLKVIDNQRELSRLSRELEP
#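 Multi-concentration qHTS readout: loss of Rap1B-bound BODIPY-GDP fluorescence driven by 100 nM EPAC1 with excess GDP (50 uM), monitored kinetically at room temperature; agonist response expressed relative to 6.5 mM cAMP.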
# EPAC2 antagonist: qHTS for Antagonist of cAMP-regulated guanine nucleotide exchange factor 2 (EPAC2): primary screen; EPAC2 GEF exchange of Rap1B-BODIPY-GDP, fluorescence; Potency, µM (series often up to 114 µM), for the others: at the top dose activity, negative = inhibition, actives largely listed as inhibitors; hit rate 0.18% among 360,000; further: on the % scale 0 is the no-effect control and ±100 the full control effect; nearly all actives have a fitted effect of over 45% in size
# USP1 inh: Inhibitors of USP1/UAF1: Primary Screen; recombinant USP1/UAF1, Ub-Rhodamine cleavage fluorescence; Potency, µM (top dose mostly 57.1 µM), inactives show top-dose activity change, negative = inhibition, most hits filed as inhibitors; hit rate 0.23% among 390,000; AID 743255, 2014; further: on the % scale 0 is the no-effect control and ±100 the full control effect; nearly all actives have a fitted effect of over 60% in size
#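 Step one: compound is pinned into 1nM USP1/UAF1 in HEPES pH 7.8 buffer with TCEP. Step two: 15 min room-temperature incubation. Step three: Ub-Rho (150nM final) starts cleavage, tracked by fluorescence over six one-minute reads.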
# EPAC2 agonist: qHTS for Agonist of cAMP-regulated guanine nucleotide exchange factor 4 (EPAC2): primary screen. Rap guanine nucleotide exchange factor 4 (Homo sapiens), Q8WZA2. Potency, µM (doses to about 154 µM), inactives show at the top dose activation, usual class: activators. EPAC2 activation, biochemical qHTS; response scale: 100% = 6.5 mM cAMP response. hit rate 0.079% among 360,000; further: nearly all actives have a fitted effect of over 50% in size
#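 Readout is BODIPY fluorescence (480 nm excitation, 540 nm emission), which falls as labeled GDP is exchanged off Rap1B. EPAC2 at 100 nM acted on 250 nM RAP1B-BODIPY-GDP with 50 uM GDP present.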
# EPAC1 antag: qHTS for Antagonist of cAMP-regulated guanine nucleotide exchange factor 3 (EPAC1): primary screen. Potency, µM (series often up to 115 µM), for the others: at the top dose activity change, negative = inhibition, most hits filed as inhibitors. hit rate 0.14% among 360,000. AID 720709, 2013. EPAC1 GEF assay, Rap1b-BODIPY-GDP exchange fluorescence;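 further: plate controls were vehicle for no effect and positive control for full effect; nearly all actives have a fitted effect of over 50% in size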
# The depositor's hits bear a star; ? = inconclusive; . = no result shown; [ ] = another dose, or the depositor's remark. A selection: hits, their analogues and other compounds. The true share with any hit is near 0.44%. The call rests on the fitted dose curve; in most records, active means well fitted curve in the direction sought with a large enough effect; inconclusive means small, poorly fitted or top-dose-only effect, or another doubt; inactive means no such curve, though single readings can be large; an effect the other way counts as inactive or inconclusive. Potency means the concentration at half of the fitted maximal effect.
SMILES,EPAC1 agonist,EPAC2 antagonist,USP1 inh,EPAC2 agonist,EPAC1 antag
O=C(COc1ccc(Cl)cc1)Nc1c(-c2cccs2)nc2ccccn12,-6%,3%,-10%,1%,-3%
CC(C)N(Cc1ccccc1)S(=O)(=O)c1ccc(N2CCCCS2(=O)=O)cc1,.,.,-26%,.,.
COC(=O)c1cccc(NS(=O)(=O)c2cccs2)c1C,-1%,-3%[57.1 µM],-1%,11%,-7%
CCCOc1ccc(C2C(=O)N(C3CCCCCC3)CC(=O)N2CCC2=CCCCC2)cc1OC (configuration not stated),.,.,1%,.,.
Cc1nn(CCC(=O)N2CCN(c3ccccc3)CC2)c(C)c1S(=O)(=O)N1CCCC1,.,.,-21%,.,.
CCc1ccc(NC(=O)/C(C#N)=C/c2cc3ccc(C)cc3nc2N2CCOCC2)cc1,-1%,8%,-22%,100µM*,7%
N#Cc1c(-c2ccccc2)nc(SCc2cccc(Cl)c2)[nH]c1=O,-5%,89µM*,-18%,-11%,?
Cc1ccc(C(=O)c2coc3ccc(O)c(Cl)c23)cc1,4%,?,-6%,20%,20µM*
CCCOc1ccc(C(=O)Nc2ccc(NC(=O)c3ccccc3)c(C)c2)cc1,.,.,3%,.,.
COc1ccc(N2CCN(C(=O)c3cccc(NC(=O)c4nsc5ccccc45)c3)CC2)cc1,.,.,-10%,.,.
O=C(Nc1nc2ccc(Cl)cc2s1)C1CCCO1 (configuration not stated),-6%,-4%,-24%,7.9µM*,5%
Cc1c(N=C2C=CC(=O)c3ccccc32)c(=O)n(-c2ccccc2)n1C,16%,-14%,32µM*,25%,?
COC(=O)c1ccc(C(=O)OC)c(NC(=O)c2c(-c3ccccc3)noc2C)c1,.,.,-6%,.,.
COc1ccccc1NC(=O)c1sc2nc(C)c(C(=O)Nc3ccc(C)cc3C)c(-c3ccc(C)o3)c2c1N,.,.,32µM*,.,.
COc1cc(/C=C2/SC(=S)NC2=O)ccc1OS(=O)(=O)c1ccc(C)cc1,10%,40µM*,?,4%,45µM*
COc1ccc(-n2cnc3scc(-c4ccc(OC)c(OC)c4)c3c2=O)cc1,2%,?,2%,10%,-23%
Cc1ccc(S(=O)(=O)N2[C@@H](c3ccc(Cl)cc3)C(C(=O)O)=CC[C@H]2c2ccc(Cl)c(Cl)c2)cc1,1%,?,-30%,-2%,?
CCOC(=O)c1cc2c(ccn2C)n1CC(=O)N1CCN(c2ccc(F)cc2)CC1,-11%,4%,-15%,-3%,2%
N#C/C(=C\c1coc2ccccc2c1=O)C(N)=S,-2%,17%,-16%,5%,-1%
COc1ccc(CNC(=O)c2ccc(N3CCCC3)c(NC(=O)NCc3ccc(C)cc3)c2)cc1,.,.,-26%,.,.
CC(=O)Nc1ccc(Nc2c3c4c(cccc4n(C)c2=O)C(=O)c2ccccc2-3)cc1,?,11%,?,112µM*,35%
COc1ccc(-c2nc3n(c(=O)c2C#N)CCS3)cc1,3%,-4%,-23%,13%,?
O=[N+]([O-])c1ccc(C=NNc2ccc(S(=O)(=O)O)cc2)cc1,-4%,20µM*,-11%,-1%,-13%
CN1CCN(c2cc(N3CCN(C(=O)c4ccco4)CC3)c3c4c(onc24)-c2ccccc2C3=O)CC1,8%,-13%,?,7%,?
Cc1ccc2c(c1)C(c1ccc(F)cc1)N(C(=O)c1cccc(C(F)(F)F)c1)CC(=O)N2 (configuration not stated),.,.,1%,.,.
SMILES,EPAC1 agonist,EPAC2 antagonist,USP1 inh,EPAC2 agonist,EPAC1 antag
O=C(c1ccc2c(c1)N(Cc1ccccc1)C(=O)c1ccccc1S2=O)N1CCC(Cc2ccccc2)CC1 (configuration not stated),.,.,-23%,.,.
CCOC(=O)c1cc2c(ccn2C)n1CC(=O)N1CCN(c2cccc(C(F)(F)F)c2)CC1,-29%,?,-20%,-14%,56µM*
COc1cc(S(=O)(=O)Nc2c(C)cc(C)cc2C)ccc1Cl,-3%,3%,-9%,-12%,-1%
CCOc1cccc(CNCCO)c1OCc1ccc(Cl)cc1Cl,1%,-7%,-17%,-1%,-13%
O=c1c(/C=C(\O)c2ccc(F)cc2)nc2ccccc2n1-c1ccccc1,23%,100%,20%,100µM*,13%
Nc1c(C(=O)NC2CC2)sc2nc3c(c(-c4ccco4)c12)CC/C3=C/c1ccco1,-5%,27%,28µM*,11%,?
COc1cccc(/C=C2\SC(=S)NC2=O)c1OS(=O)(=O)c1ccc(NC(C)=O)cc1,-9%,3%,-19%,1%,79µM*
COc1ccc(OC)c(Nc2cc3ccccc3c(=O)[nH]2)c1,3%,2%,5µM*,14%,?
COc1cccc(C2=NN(C(=O)c3ccco3)C(c3ccco3)C2)c1 (configuration not stated),13%,14µM*,-18%,6%,7%
O=C(CSc1nc2c([nH]c3ccccc32)c(=O)n1-c1ccccc1F)Nc1cccc(C(F)(F)F)c1,.,.,-33%,.,.
O=C(Oc1ccc2c(c1)O/C(=C\c1ccncc1)C2=O)c1cccs1,-9%,4%,-11%,4%,49%
O=c1[nH]c(Nc2ccccc2)cc2cc(Br)ccc12,-5%,-10%,1.1µM*,6%,?
O=C(O)CN1C(=O)/C(=C\c2cc(Br)ccc2OCc2ccc([N+](=O)[O-])cc2)SC1=S,-7%,?,?,-9%,?
COc1ccc(-c2[nH]c(-c3ccc(C)cc3)nc2SCC(=O)Nc2nccs2)cc1,6%,0%,-14%,3%,-6%
O=C1C=C(O)c2cccc(O)c2C1=O,-27%,4%,32µM*,-5%,-24%
CSCCC(C(=O)O)N1C(=O)c2ccc(C(=O)O)cc2C1=O (configuration not stated),3%,-5%,-15%,10µM*,5%
